# Measured values taken from the supplement of paper PMC8728848.
# This is one part of a sample in which the strongest signals are shown more often than they occur.
# B1: MGL2 (Mus musculus), Q8JZN1 (protein)
# chain: MTMRYENFQNLEREEKNQEMRNGDKKGGMESPKFALIPSQSFLWRILSWTHLLLFSLGLSLLLLVVISVIGSQNSQLRRDLGTLRAILDNTTSKIKAEFQSLDSRADNFEKGISSLKVDVEDHRQELQAGRDLSQKVTSLESTLEKREQALKTDLSDLTDHVQQLETDLKALTCQLANLKNNGSEVACCPLHWTEHEGSCYWFSESEKSWPEADKYCRLENSHLVVVNSLEEQNFLQNRLANVLSWMGLTDQNGPWRWVDGTDFDKGFKNWRPLQPDNWHGHMLGGGEDCAHFSYDGRWNDDVCQRHYHWICETELGKASSAHSPQLIASVP
# What was measured:
# Experiment in all cases: glycan array binding signal (z-score within array); higher = stronger binding
# Settings in all cases: glycan notation: IUPAC condensed, linker removed
# [1] = biological target: GalNAc(a1-3)GalNAc(b1-3)Gal(a1-4)Gal(b1-4)Glc
# Procedure, shortened: (§1)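 Glycan array data were curated from 3228 arrays in the Consortium for Functional Glycomics database and kept only where the protein sequence was available. Glycan names were converted to IUPAC-condensed notation, and columns mapping to the same glycan were averaged. The binding signal is a within-array Z-score, averaged across arrays of the same protein sequence at different concentrations or buffers and across linkers. Negative Z-scores can be read as non-binding.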
# [2] = biological target: GalNAc(b1-3)Gal
# Procedure, shortened: as §1
# [3] = biological target: GalNAc(b1-3)GlcNAc
# Procedure, shortened: as §1
# [4] = biological target: GalNAc(b1-4)GlcNAc
# Procedure, shortened: as §1
# [5] = biological target: GalNAc(b1-4)GlcNAc(b1-3)GalNAc(b1-4)GlcNAc
# Procedure, shortened: as §1
# [6] = biological target: GalNAc(b1-4)GlcNAc6S
# Procedure, shortened: as §1
# [7] = biological target: Glc(a1-6)Glc(a1-6)Glc(a1-6)Glc
# Procedure, shortened: as §1
# [8] = biological target: Glc(b1-6)Glc
# Procedure, shortened: as §1
# [9] = biological target: GlcA(b1-3)Gal
# Procedure, shortened: as §1
# [10] = biological target: GlcA(b1-3)GlcNAc
# Procedure, shortened: as §1
# [11] = biological target: GlcNAc(b1-3)Gal(b1-4)GlcNAc(b1-3)Gal(b1-4)GlcNAc(b1-3)Gal(b1-4)GlcNAc(b1-3)Gal(b1-4)GlcNAc(b1-2)[GlcNAc(b1-3)Gal(b1-4)GlcNAc(b1-3)Gal(b1-4)GlcNAc(b1-3)Gal(b1-4)GlcNAc(b1-3)Gal(b1-4)GlcNAc(b1-6)]Man(a1-6)[GlcNAc(b1-3)Gal(b1-4)GlcNAc(b1-3)Gal(b1-4)GlcNAc(b1-3)Gal(b1-4)GlcNAc(b1-3)Gal(b1-4)GlcNAc(b1-2)Man(a1-3)]Man(b1-4)GlcNAc(b1-4)[Fuc(a1-6)]GlcNAc
# Procedure, shortened: as §1
# [12] = biological target: GlcNAc(b1-3)Gal(b1-4)GlcNAc(b1-6)[Gal(b1-3)]GalNAc
# Procedure, shortened: as §1
# [13] = biological target: GlcNAc(b1-6)GalNAc
# Procedure, shortened: as §1
# [14] = biological target: Man(a1-2)Man(a1-2)Man(a1-3)Man
# Procedure, shortened: as §1
# [15] = biological target: Man(a1-3)[Man(a1-6)]Man(a1-6)[Man(a1-2)Man(a1-3)]Man(b1-4)GlcNAc(b1-4)GlcNAc
# Procedure, shortened: as §1
# [16] = biological target: Neu5Ac(a2-3)Gal(b1-3)GlcNAc(b1-3)Gal(b1-4)GlcNAc
# Procedure, shortened: as §1
# [17] = biological target: Neu5Ac(a2-3)Gal(b1-3)[Fuc(a1-4)]GlcNAc
# Procedure, shortened: as §1
# [18] = biological target: Neu5Ac(a2-3)Gal(b1-4)GlcNAc(b1-2)Man
# Procedure, shortened: as §1
# [19] = biological target: Neu5Ac(a2-3)Gal(b1-4)GlcNAc(b1-3)Gal
# Procedure, shortened: as §1
# [20] = biological target: Neu5Ac(a2-3)Gal(b1-4)GlcNAc(b1-3)Gal(b1-4)GlcNAc(b1-2)Man(a1-3)[Neu5Ac(a2-3)Gal(b1-4)GlcNAc(b1-3)Gal(b1-4)GlcNAc(b1-2)Man(a1-6)]Man(b1-4)GlcNAc(b1-4)GlcNAc
# Procedure, shortened: as §1
# [21] = biological target: Neu5Ac(a2-3)Gal(b1-4)[Fuc(a1-3)]GlcNAc(b1-3)Gal(b1-4)GlcNAc
# Procedure, shortened: as §1
# [22] = biological target: Neu5Ac(a2-3)Gal(b1-4)[Fuc(a1-3)]GlcNAc(b1-6)[Gal(b1-3)]GalNAc
# Procedure, shortened: as §1
# [23] = biological target: Neu5Ac(a2-6)Gal(b1-4)GlcNAc(b1-2)Man
# Procedure, shortened: as §1
# [24] = biological target: Neu5Ac(a2-6)Gal(b1-4)GlcNAc(b1-2)Man(a1-6)[Gal(b1-4)GlcNAc(b1-2)Man(a1-3)]Man(b1-4)GlcNAc(b1-4)GlcNAc
# Procedure, shortened: as §1
# [25] = biological target: Neu5Ac(a2-8)Neu5Ac(a2-8)Neu5Ac(a2-3)[Gal(b1-3)GalNAc(b1-4)]Gal(b1-4)Glc
# Procedure, shortened: as §1
# [26] = biological target: Neu5Ac(b2-6)GalNAc
# Procedure, shortened: as §1
binder,measurement,setting,value
B1,glycan array binding signal (z-score),[1],-0.259
same,glycan array binding signal (z-score),[2],4.95
same,glycan array binding signal (z-score),[3],8.82
same,glycan array binding signal (z-score),[4],5.73
same,glycan array binding signal (z-score),[5],2.48
same,glycan array binding signal (z-score),[6],3.46
same,glycan array binding signal (z-score),[7],0.014
same,glycan array binding signal (z-score),[8],-0.253
same,glycan array binding signal (z-score),[9],-0.219
same,glycan array binding signal (z-score),[10],0.307
same,glycan array binding signal (z-score),[11],-0.062
same,glycan array binding signal (z-score),[12],-0.047
same,glycan array binding signal (z-score),[13],6.85
same,glycan array binding signal (z-score),[14],-0.161
same,glycan array binding signal (z-score),[15],-0.006
same,glycan array binding signal (z-score),[16],-0.274
same,glycan array binding signal (z-score),[17],-0.173
same,glycan array binding signal (z-score),[18],-0.034
same,glycan array binding signal (z-score),[19],-0.3
same,glycan array binding signal (z-score),[20],0.166
same,glycan array binding signal (z-score),[21],-0.189
same,glycan array binding signal (z-score),[22],-0.139
same,glycan array binding signal (z-score),[23],-0.19
same,glycan array binding signal (z-score),[24],-0.174
same,glycan array binding signal (z-score),[25],-0.194
same,glycan array binding signal (z-score),[26],-0.176
